Bioassay records (PubChem)
These entries were drawn from the full list.
aSyn UTR act = Activators via SNCA 5'UTR binding, MLPCN; alpha-synuclein 5'UTR reporter, activators screen; activity score, % (tested at 7.5 µM), hits read low; 300,000 compounds, 7.1% hits; AID 1814, 2009; in the data active = activity score below about -60%
The depositor's hits bear a star.

SMILES | aSyn UTR act
Clc1ccc(-c2nc(C3CCCCC3)no2)cc1 | -160*
CC(C)Oc1ccc(C(=O)Nc2ccc([N+](=O)[O-])cc2)cc1 | -211*
CCCCNC(=S)Nc1ccc(-c2nc3ccc(C)cc3s2)cc1 | -159*
CCOc1ccc(NC(=O)CCc2c(C)nn(-c3ccc(N4CCCCC4)nn3)c2C)cc1 | -81*
[O-][n+]1c2c(nc3c1-c1ccccc1C3O)CCCC2 (stereo not given) | -77*
COc1ccc(/C=C2\C(=O)NCC(=O)N2Cc2ccccc2)cc1 | -62*
Cc1c(Cl)cccc1NC(=O)c1cc(-c2ccccc2O)n[nH]1 | -206*
CCC1CCCCN1S(=O)(=O)c1ccc2c(c1)CCN2C(C)=O (stereo not given) | 57
CC(=O)Oc1cc(OC(C)=O)c2c(=O)c(-c3ccc4c(c3)OCCCO4)c(C)oc2c1 | -88*
N#Cc1ccc(N2CCc3ccccc3C2)c([N+](=O)[O-])c1 | 81
O=C(NCc1cccnc1)NC1(C(F)(F)F)Oc2ccccc2O1 | -66*
Cc1cc(C)nc(Nc2n[nH]c(-c3cccc4ccccc34)n2)n1 | -88*
Fc1cc(Br)ccc1NC(=S)Nc1ccccc1 | -115*
O=C(CNC(=O)c1ccccc1O)N/N=C/c1cc(Br)ccc1OC(=O)/C=C/c1ccco1 | 68
Cc1ccc(C2=Nc3ccccc3N=C(C(Cl)Cl)C2)cc1 | -76*
COc1ccc(NCc2ccc(OC)c(OC)c2)cc1 | -105*
CCCCNc1ncnc2c1cnn2-c1ccc(Cl)cc1 | -137*
Cc1ccc(NC(=S)N=Nc2c(O)n(C)c3ccc(S(=O)(=O)N4CCOCC4)cc23)cc1C | 77
O=c1c2ccccc2nc2ccc(N3CCOCC3)nn12 | -85*
CCS(=O)(=O)Nc1ccc(C2=NN(C(=S)Nc3ccccc3)C(c3ccco3)C2)cc1 (stereo not given) | -81*
NS(=O)(=O)c1ccc(N/C=C/C(=O)c2ccc(Br)cc2)cc1 | -108*
O=C(c1ccccc1)N1CCN(c2ncnc3c(-c4ccccc4)nsc23)CC1 | -125*
CC1CCc2sc(C(=O)NC(C)C3CCCO3)cc2C1 (stereo not given) | -96*
N/C(=N\OCc1ccc([N+](=O)[O-])cc1)c1ccncc1 | -83*
O=C(NC(=S)Nc1ccc(N2CCCC2)cc1)c1ccccc1[N+](=O)[O-] | -104*
SMILES | aSyn UTR act
Oc1ccc(/C=N/NC(=S)Nc2cccnc2)cc1O | -141*
CCN1CCN(Cc2ccc(NC(=O)c3cc(NC(=O)C(=O)c4c[nH]c5ccccc45)cc(OC)c3)cc2C(F)(F)F)CC1 | 117
Cc1cc(C(=O)NNC(=S)NC2CCCCC2)cs1 | -77*
N#C/C(=C/c1ccc(OCc2ccccc2)cc1)C(=O)NC1CCCCC1 | -121*
CC(=Nc1ccc(Br)cc1)c1sc2ccccc2c1O | -125*
COc1ccc2cc3cc(C(=O)NC4CC4)sc3nc2c1 | 57
CCN(c1ccccc1)S(=O)(=O)c1ccc(C(=O)Nc2nnc(C3CC3)o2)cc1 | 71
CC(=O)CSc1ccc(-c2nc3ccccc3[nH]2)cn1 | -72*
Cc1c(C(=O)Nc2nc3ccccc3[nH]2)cccc1[N+](=O)[O-] | -167*
CNC(C)C#Cc1ccc2c(=O)c3c(OC)cccc3oc2c1 (stereo not given) | -66*
CCC(NC(=O)c1cc(COc2ccc(Cl)cc2OC)on1)c1ccncc1 (stereo not given) | -121*
Cc1ccc(SCC(=O)c2ccc[nH]2)cc1 | -126*
CCN(CC)S(=O)(=O)c1cc(OC)ccc1N=Nc1ccc(O)c2ncccc12 | 59
CCOC(=O)c1ccc(-c2ccc(/C=C(\C#N)C(=O)NCC3CCCO3)o2)cc1 (stereo not given) | -85*
O=C(c1ccc([N+](=O)[O-])cc1)n1nc(-c2ccccc2)nc1NCc1ccccc1 | -67*
Cc1ccc(OCCSc2nc(N)cc(N)n2)cc1 | -120*
COc1ccc2nc(NC(=O)CSc3nc(SC)ns3)sc2c1 | -110*
COc1ccc(C(=O)Nc2ccc3ccccc3c2)cc1OC | -176*
Cc1ccc(OCCn2nnc3ccccc32)cc1C | -200*
COc1ccc(-c2cnc3c(-c4ccc(F)cc4)cnn3c2N)cc1 | -241*
CC(C)c1ccc(N(C(=O)c2ccco2)C(C(=O)NC2CCCC2)c2ccncc2)cc1 (stereo not given) | -150*
CCc1ccc(C(=O)Nc2cc(C)on2)o1 | -112*
O=C(Nc1ccc(N2CCN(Cc3ccccc3F)CC2)cc1)c1ccc([N+](=O)[O-])o1 | 105
CN(C)CCCN(C(=O)c1ccc2c(c1)CCCC2)c1nc2ccc(Cl)cc2s1 | -70*
CCN(CC)c1nc(C#N)cc(-c2ccc(OC)cc2)n1 | -69*
SMILES | aSyn UTR act
Cc1ccc(/C=N/Nc2ncnc3nc[nH]c23)cc1 | -63*
Cn1c(=NC(=O)COc2ccccc2)sc2ccccc21 | -148*
C/C=C/COC(=O)c1[nH]c2c(c1C)C(=O)CC(c1ccco1)C2 (stereo not given) | 67
O=C(NC1CCCC1)c1cc(-c2ccc(Cl)cc2Cl)on1 | -122*
O=C(Nc1nnc(CC2=CCCCC2)s1)Nc1ccccc1F | -81*
Cc1cc(NCc2ccccn2)n2ncc(-c3ccc(Cl)cc3)c2n1 | -97*
O=C(/C=C/c1ccccc1)NCCc1c[nH]c2ccccc12 | -111*
NC1=NC(=O)/C(=C\C=C\c2ccccc2)S1 | -73*
COc1cccc(-c2nnc(Nc3nc4c(F)cccc4s3)o2)c1 | -145*
CSc1ccc(-c2cc(=O)c3ccccc3o2)cc1 | -328*
c1ccc2c(c1)NC1(CCCC1)n1c-2nc2ccccc21 | -141*
O=C(Nc1ccccc1Cl)c1cc2ccccc2o/c1=N\O | -121*
O=C(Nc1ccc2ccccc2n1)c1ccccc1Br | -146*
OC1CCCCC1Sc1nc2ccccc2s1 (stereo not given) | -88*
Cc1nc2ccccc2c(=O)n1/N=C1\C(=O)N(C)c2ccccc21 | -83*
CCN1CCN(C(=O)c2cc3c(-c4ccc(Cl)cc4)nn(C)c3s2)CC1 | -68*
O=C(N[C@H]1CC1c1ccccc1)c1ccc([N+](=O)[O-])cc1 (stereo not given in full) | -107*
CCOc1cc(CNc2ccc3c(c2)OCCO3)cc(Br)c1OC | 95
NS(=O)(=O)c1cc2c(cc1Cl)NC(C1C[C@H]3C=C[C@@H]1C3)NS2(=O)=O (stereo not given in full) | -80*
CCOC(=O)c1cnc2cc(-c3ccc(Br)cc3)nn2c1C | -131*
COc1cc(C2=NOC(C(=O)Nc3ccc4c(c3)OCO4)C2)cc(OC)c1OC (stereo not given) | -64*
CC(C)(C)c1cc[n+](/C(C(=S)Nc2ccccc2F)=C(/[O-])c2ccc3c(c2)OCCO3)cc1 | -74*
O=C(NCC(O)c1ccccc1)c1cccs1 (stereo not given) | -136*
O=C(Nc1ccc2c(c1)OCO2)c1c(Cl)nc2sccn12 | -205*
CN1/C(=C\C(=O)c2cccnc2)Sc2ccccc21 | -94*
SMILES | aSyn UTR act
CC1CCN(S(=O)(=O)c2ccc(C(=O)Nc3ccccn3)cc2)CC1 | -120*
O=C(c1cc2ccccc2oc1=O)N(Cc1ccccc1F)C1CCS(=O)(=O)C1 (stereo not given) | -95*
Cc1ccc(NC(=O)Nc2cc(S(C)(=O)=O)ccc2Cl)cc1 | -77*
CCOC(=O)c1sc(NC(=O)c2ccc(Br)o2)cc1C | -236*
c1ccc(-n2ncc3c(N4CCC5(CC4)OCCO5)ncnc32)cc1 | -223*
CCN(CC)c1ccc(NC(=O)Nc2ccc(C(C)=O)cc2)cc1 | -68*
COc1ccc2c(c1OC)C(=O)N(c1cccc(C)c1)C2 | -114*
FC(F)Sc1ccc(NC(=S)NCC2CCCCC2)cc1 | -67*
Cc1cccc(N2Cc3ccc(Br)cc3C2)c1 | -125*
COc1ccc(C2C(C(=O)Nc3cc(OC)c(OC)c(OC)c3)c3ccccc3C(=O)N2C)cc1 (stereo not given) | 98
O=C(NC1CCCCC1)C(c1cccnc1)N(C(=O)CCl)c1ccc(F)cc1 (stereo not given) | -94*
O=C(CN1CCN(Cc2ccccc2Cl)CC1)N/N=C/C=C/c1ccco1 | -77*
CCn1nnc(NC(=O)c2ccc(-c3ccc(Cl)cc3)o2)n1 | -64*
CCOC(=O)c1cnc(-c2ccccc2)nc1N(C)C | -241*
COc1ccccc1NC(=O)c1oc2ccc(C)cc2c1C | -203*
